For some of these results: Results with a measured potency or affinity are listed apart. Active and inactive are the calls of the source. No rule for the calls is given here.
How the values were obtained:
[1] = Ebola virus entry assay, green fluorescence channel
[2] = Ebola virus entry assay, green channel fluorescence
[3] = qHTS profiling of the MIPE4 collection as inhibitors of Plasmodium falciparum (DD2) proliferation (AID 743345); details: P. falciparum Dd2 in erythrocytes, SYBR Green DNA, 72 h; at 28.5 µM (top of the series) unless noted
Procedure, shortened: (§1)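 Parasite DNA was quantified by SYBR Green I fluorescence (ex 485, em 535 nm) after overnight lysis in saponin/Triton buffer at room temperature. Cultures at 0.3% parasitemia and 2.5% hematocrit were first exposed to compound for 72 h at 37 C; signals were normalised to artemisinin (0.29 uM) and vehicle wells.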

[4] = qHTS profiling of the MIPE4 collection as inhibitors of Plasmodium falciparum (HB3) proliferation (AID 743347);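 also: plate controls were DMSO vehicle wells for no effect and artemisinin wells for full effect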; details: P. falciparum HB3 in erythrocytes, SYBR Green DNA, 72 h; at 28.5 µM (top of the series) unless noted
Procedure, shortened: as §1
For efficacy in this document: 0% is about no effect.

Row | Compound | efficacy [1] | outcome [2] | parasite growth remaining, % of DMSO control (lower = more inhibition) [3] | growth, % of control [4]
1 | COc1ccc(O)cc1 | 18.3% (inactive) | inactive |  | 
2 | COc1ccc2c(c1)CCCC2=O | 8.41% (inactive) | inactive |  | 
3 | C#C[C@]1(O)CC[C@H]2[C@@H]3CCC4=CC(=O)CC[C@@H]4[C@H]3CC[C@@]21CC | 10.4% (inactive) | inactive |  | 
4 | COC(=O)c1cc(Cl)ccc1NS(=O)(=O)C(F)(F)F | -9.07% (inactive) | inactive |  | 
5 | CC1CCN(CCCC(=O)c2ccc(F)cc2)CC1 | -14.6% (inactive) | inactive |  | 
6 | Cc1nc2ccc(CN(C)c3ccc(C(=O)N[C@@H](CCC(=O)O)C(=O)O)s3)cc2c(=O)[nH]1 | 17.4% (inactive) | inactive |  | 
7 | COc1cc(/C=C/C(N)=O)cc(OC)c1OC | -22.5% (inactive) | inactive |  | 
8 | Cn1cc(S(C)=O)c(=O)c2ccc(F)cc21 (configuration not stated) | -15.1% (inactive) | inactive |  | 
9 | C[C@@H](O)[C@H]1C(=O)N2C(C(=O)O)=C(SCCN=CN)C[C@H]12 | 21.9% (inactive) | inactive |  | 
10 | c1ccc2c(c1)CCCC2C1=NCCN1 (configuration not stated) | -12.9% (inactive) | inactive |  | 
11 | NCC(=O)CCC(=O)O | -14.6% (inactive) | inactive |  | 
12 | CC(C)=CCC1C(=O)N(c2ccccc2)N(c2ccccc2)C1=O | -18% (inactive) | inactive |  | 
13 | NCCNCCNCCN | 15% (inactive) | inactive |  | 
14 | CC1(C)O[C@@H]2C[C@H]3[C@@H]4C[C@H](F)C5=CC(=O)C=C[C@]5(C)[C@@]4(F)[C@@H](O)C[C@]3(C)[C@]2(C(=O)CO)O1 | 10.5% (inactive) | inactive |  | 
15 | COc1ccc(-c2cc(=O)c3c(O)cc(O[C@@H]4O[C@H](CO[C@@H]5O[C@@H](C)[C@H](O)[C@@H](O)[C@H]5O)[C@@H](O)[C@H](O)[C@H]4O)cc3o2)cc1O | -6.57% (inactive) | inactive |  | 
16 | CC[C@]12CCCN3CCc4c(n(c5ccccc45)[C@@](O)(C(=O)OC)C1)[C@@H]32 | -18% (inactive) | inactive |  | 
17 | CC(=O)OCC(=O)[C@@]1(O)CC[C@H]2[C@@H]3CCC4=CC(=O)C=C[C@]4(C)[C@@]3(F)[C@@H](O)C[C@@]21C | 26.4% (inactive) | inactive |  | 
18 | CCCCCCCCCCCCCCCCN | -37.3% (inactive) | inactive |  | 
19 | CCN(CC)CCNC(=O)c1cc(S(C)(=O)=O)ccc1OC | -10.9% (inactive) | inactive |  | 
20 | CC(C)COC(=O)c1ccc(N)cc1 | 8.42% (inactive) | inactive |  | 

Row | Compound | efficacy [1] | outcome [2] | parasite growth remaining, % of DMSO control (lower = more inhibition) [3] | growth, % of control [4]
21 | OCc1cccnc1 | -9.44% (inactive) | inactive |  | 
22 | CN(C)C(=O)Oc1ccc[n+](C)c1 | 18% (inactive) | inactive |  | 
23 | Nc1ccc(S(=O)(=O)Nc2ccccn2)cc1 | -13.9% (inactive) | inactive |  | 
24 | OC1(c2ccc(Cl)cc2)CCNCC1 | 19.8% (inactive) | inactive |  | 
25 | Cc1c(Nc2ncccc2C(=O)O)cccc1C(F)(F)F | -17.3% (inactive) | inactive |  | 
26 | COC(=O)/C=C(/C)N | 22.1% (inactive) | inactive |  | 
27 | COc1cc(C)c(Cc2cnc(N)nc2N)cc1OC | -5.94% (inactive) | inactive |  | 
28 | CC(=O)Nc1c(I)c(NC(C)=O)c(I)c(C(=O)O)c1I | -8.35% (inactive) | inactive |  | 
29 | CC1CN(c2cc3c(cc2F)c(=O)c(C(=O)O)cn3-c2ccc(F)cc2F)CCN1 (configuration not stated) | 9.66% (inactive) | inactive |  | 
30 | Oc1ccc(Cl)cc1 | -35.6% (inactive) | inactive |  | 
31 | CO/N=C(/C(=O)N[C@@H]1C(=O)N2C(C(=O)OCOC(=O)C(C)(C)C)=C(C)CS[C@H]12)c1csc(N)n1 | -17.1% (inactive) | inactive |  | 
32 | Cc1ccc(S(=O)(=O)NC(=O)NC2CCCCC2)cc1 | -18.8% (inactive) | inactive |  | 
33 | Oc1cccc(O)c1 | -18.5% (inactive) | inactive |  | 
34 | COC(=O)C(Cl)C(=O)OC | 18.5% (inactive) | inactive |  | 
35 | CCCCCC(C)N (configuration not stated) | -23% (inactive) | inactive |  | 
36 | CC1(C)O[C@H]2CC(=O)OC[C@]23[C@H]2CC[C@@]4(C)[C@H](c5ccoc5)OC(=O)[C@H]5O[C@]54[C@]2(C)C(=O)C[C@@H]13 | -20.6% (inactive) | inactive |  | 
37 | CC1(COc2ccc(CC3SC(=O)NC3=O)cc2)CCCCC1 (configuration not stated) | -16.4% (inactive) | inactive |  | 
38 | O=C1O[C@H](CO)[C@@H](O)[C@H](O)[C@H]1O | 24.7% (inactive) | inactive |  | 
39 | CN1C(=O)COc2c(C(=O)NC3CN4CCC3CC4)cc(Cl)cc21 (configuration not stated) | -18% (inactive) | inactive | 78.2% | 86.6%
40 | NC(=O)NC1N=C([O][Al])NC1=O (configuration not stated) | 12.9% (inactive) | inactive |  | 
